In the supplement of paper PMC12669032:
Values without a mark were called inactive.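 The calls were made as follows: active = AUC reduced over 20% with Padj below 0.05 in at least 2 of 3 replicates; inactive = otherwise.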

These compounds were tested on Fusobacterium nucleatum subsp. animalis (assay: growth AUC relative to DMSO control (median of replicates) (fraction); higher = more growth (less inhibition), active = hit call of the paper). Settings: 20 µM; 24 h.
In short: (§1)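 In round-bottom 96-well plates sealed with pierced gas-permeable seals, gut bacterial monocultures in mGAM were grown anaerobically at 37 °C from OD600 0.05 with 20 µM compound (1% DMSO). OD600 readings were taken hourly for 24 h, and the minimum OD was set to 0. Area under the growth curve was then normalised to the plate median of solvent-only wells, or to row and column medians on the industrial chemical plate. The value given is the median of three biological replicates grown on separate days.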
`N#Cc1ccc(CC(=NNC(=O)Nc2ccc(OC(F)(F)F)cc2)c2cccc(C(F)(F)F)c2)cc1` (mixture of isomers) was tested, and the “growth AUC” value was 1.12.
`COC(=O)C(C)Oc1ccc(Cl)cc1Cl` (stereo not drawn) was tested, and the “growth AUC” value was 0.95.
In the case of `CC(C)N(C(=O)C(=O)O)c1ccccc1`, the “growth AUC” value is reported as 1.09.
`c1ccc(CNc2ncnc3nc[nH]c23)cc1` was tested, and the “growth AUC” value was 0.943.
With `C=CCc1ccc(O)c(OC)c1` the “growth AUC” value was 1.
`CCCCOC(=O)COc1ccc(Cl)cc1Cl` was tested, and the “growth AUC” value was 1.08.
In the case of `CC(Oc1ccc(Cl)cc1Cl)C(=O)NC(C)(C#N)C(C)C` (stereo not drawn), the “growth AUC” value is reported as 0.972.
In the case of `Cc1cccc(C)c1N(CC(=O)O)C(=O)CS(=O)(=O)[O-].[Na+]`, the “growth AUC” value is reported as 0.941.
With `c1ccc2cc3ccccc3cc2c1` the “growth AUC” value was 1.01.
In the case of `Cn1cc(C(=O)Nc2ccc(F)cc2-c2ccc(Cl)c(Cl)c2)c(C(F)F)n1`, the “growth AUC” value is reported as 0.944.
In the case of `O=c1cccc2n1CCn1c-2cccc1=O`, the “growth AUC” value is reported as 0.971.
For `CCCCCCC(C)OC(=O)COc1nc(F)c(Cl)c(N)c1Cl` (stereo not drawn), the “growth AUC” value was 0.935.
In the case of `Cc1[nH]n(C)c(=O)c1C(=O)c1ccc(C(F)(F)F)cc1S(C)(=O)=O`, the “growth AUC” value is reported as 1.01.
`COC(=O)[C@@H](C)Oc1ccc(Oc2ncc(C(F)(F)F)cc2Cl)cc1` was tested, and the “growth AUC” value was 1.06.
`CC(C)OC(=O)N[C@H](C(=O)N[C@H](C)c1nc2ccc(F)cc2s1)C(C)C` was tested, and the “growth AUC” value was 1.16.
`O.O=C(Nc1ccc([N+](=O)[O-])cc1Cl)c1cc(Cl)ccc1O` was tested, and the “growth AUC” value was 0.741.
For `CC1=C(C(=O)Nc2ccccc2)CCCO1`, the “growth AUC” value was 0.969.
With `CCOCCOC(=O)C(C)Oc1ccc(Oc2ncc(C(F)(F)F)cc2Cl)cc1` (stereo not drawn) the “growth AUC” value was 1.05.
With `NS(=O)(=O)[O-].[NH4+]` the “growth AUC” value was 1.09.
With `CCOC(=O)CSc1nc(C(C)(C)C)nn1C(=O)N(C)C` the “growth AUC” value was 0.918.
For `CCc1cccc(C)c1NC(=O)CS(=O)(=O)[O-].[Na+]`, the “growth AUC” value was 0.945.
In the case of `ClC(COCC(Cl)C(Cl)(Cl)Cl)C(Cl)(Cl)Cl` (stereo not drawn), the “growth AUC” value is reported as 0.992.
With `CCC(C)c1cc([N+](=O)[O-])cc([N+](=O)[O-])c1OC(=O)OC(C)C` (stereo not drawn) the “growth AUC” value was 0.611 (active).
`CC(C)(CO)C(O)(CCc1ccc(Cl)cc1)Cn1cncn1` (stereo not drawn) was tested, and the “growth AUC” value was 1.
With `CC(C)(C)C(=O)C(Oc1ccc(Cl)cc1)n1ccnc1` (stereo not drawn) the “growth AUC” value was 1.02.
In the case of `CC(C)(NC(=O)C(Br)C(C)(C)C)c1ccccc1` (stereo not drawn), the “growth AUC” value is reported as 0.895.
With `COc1cc(OC)nc(NC(=O)NS(=O)(=O)c2c(Cl)nc3ccccn23)n1` the “growth AUC” value was 1.13.
For `CCc1ccc(O)cc1`, the “growth AUC” value was 1.13.
For `CCOc1nc(F)cc2nc(S(=O)(=O)Nc3c(Cl)cccc3C(=O)OC)nn12`, the “growth AUC” value was 0.995.
`CCOCCc1ccc(OCCNc2ncnc(CC)c2Cl)c(C)c1C` was tested, and the “growth AUC” value was 1.07.
With `CCOC(=O)[C@@H](C)Oc1ccc(Oc2cnc3cc(Cl)ccc3n2)cc1` the “growth AUC” value was 0.992.
With `Cc1cccc(C)c1N(C(=O)CCl)C1CCOC1=O` (stereo not drawn) the “growth AUC” value was 1.02.
`Cc1[nH]oc(=O)c1N=Nc1ccccc1Cl` was tested, and the “growth AUC” value was 0.839.
`CCCOc1nc2ccc(I)cc2c(=O)n1CCC` was tested, and the “growth AUC” value was 0.973.
With `CCOCOc1ccc(C(=O)Nc2cccc(Cl)c2Cl)cc1` the “growth AUC” value was 0.901.
For `COc1ccc(Oc2ccc(NC(=O)N(C)C)cc2)cc1`, the “growth AUC” value was 0.906.
`COCCN(C(=O)CO)c1c(C)cccc1C(=O)O` was tested, and the “growth AUC” value was 0.968.
For `C/C=C/C=C/CCCCCCCO`, the “growth AUC” value was 1.08.
With `CCOC(=O)C(C)Oc1ccc(Oc2nc3ccc(Cl)cc3o2)cc1` (racemic) the “growth AUC” value was 0.929.

What follows are compounds tested on Lactobacillus gasseri in the same assay as above. Settings: 20 µM; 24 h.
In short: as §1
`N#Cc1ccc(CC(=NNC(=O)Nc2ccc(OC(F)(F)F)cc2)c2cccc(C(F)(F)F)c2)cc1` (mixture of isomers) was tested, and the “growth AUC” value was 1.15.
In the case of `COC(=O)C(C)Oc1ccc(Cl)cc1Cl` (stereo not drawn), the “growth AUC” value is reported as 0.991.
With `CC(C)N(C(=O)C(=O)O)c1ccccc1` the “growth AUC” value was 1.07.
`c1ccc(CNc2ncnc3nc[nH]c23)cc1` was tested, and the “growth AUC” value was 0.956.
In the case of `C=CCc1ccc(O)c(OC)c1`, the “growth AUC” value is reported as 0.95.
For `CCCCOC(=O)COc1ccc(Cl)cc1Cl`, the “growth AUC” value was 1.06.
For `CC(Oc1ccc(Cl)cc1Cl)C(=O)NC(C)(C#N)C(C)C` (stereo not drawn), the “growth AUC” value was 0.803.
In the case of `Cc1cccc(C)c1N(CC(=O)O)C(=O)CS(=O)(=O)[O-].[Na+]`, the “growth AUC” value is reported as 0.987.
For `c1ccc2cc3ccccc3cc2c1`, the “growth AUC” value was 0.914.
For `Cn1cc(C(=O)Nc2ccc(F)cc2-c2ccc(Cl)c(Cl)c2)c(C(F)F)n1`, the “growth AUC” value was 0.881.
With `O=c1cccc2n1CCn1c-2cccc1=O` the “growth AUC” value was 0.982.
In the case of `CCCCCCC(C)OC(=O)COc1nc(F)c(Cl)c(N)c1Cl` (stereo not drawn), the “growth AUC” value is reported as 0.967.
For `Cc1[nH]n(C)c(=O)c1C(=O)c1ccc(C(F)(F)F)cc1S(C)(=O)=O`, the “growth AUC” value was 1.02.
In the case of `COC(=O)[C@@H](C)Oc1ccc(Oc2ncc(C(F)(F)F)cc2Cl)cc1`, the “growth AUC” value is reported as 0.889.
For `CC(C)OC(=O)N[C@H](C(=O)N[C@H](C)c1nc2ccc(F)cc2s1)C(C)C`, the “growth AUC” value was 0.859.
With `O.O=C(Nc1ccc([N+](=O)[O-])cc1Cl)c1cc(Cl)ccc1O` the “growth AUC” value was 0.15 (active).
In the case of `CC1=C(C(=O)Nc2ccccc2)CCCO1`, the “growth AUC” value is reported as 0.952.
`CCOCCOC(=O)C(C)Oc1ccc(Oc2ncc(C(F)(F)F)cc2Cl)cc1` (stereo not drawn) was tested, and the “growth AUC” value was 0.952.
For `NS(=O)(=O)[O-].[NH4+]`, the “growth AUC” value was 0.996.
With `CCOC(=O)CSc1nc(C(C)(C)C)nn1C(=O)N(C)C` the “growth AUC” value was 0.91.
For `CCc1cccc(C)c1NC(=O)CS(=O)(=O)[O-].[Na+]`, the “growth AUC” value was 1.04.
`ClC(COCC(Cl)C(Cl)(Cl)Cl)C(Cl)(Cl)Cl` (stereo not drawn) was tested, and the “growth AUC” value was 1.11.
In the case of `CCC(C)c1cc([N+](=O)[O-])cc([N+](=O)[O-])c1OC(=O)OC(C)C` (stereo not drawn), the “growth AUC” value is reported as 0.859.
With `CC(C)(CO)C(O)(CCc1ccc(Cl)cc1)Cn1cncn1` (stereo not drawn) the “growth AUC” value was 0.88.
For `CC(C)(C)C(=O)C(Oc1ccc(Cl)cc1)n1ccnc1` (stereo not drawn), the “growth AUC” value was 0.918.
With `CC(C)(NC(=O)C(Br)C(C)(C)C)c1ccccc1` (stereo not drawn) the “growth AUC” value was 1.12.
With `COc1cc(OC)nc(NC(=O)NS(=O)(=O)c2c(Cl)nc3ccccn23)n1` the “growth AUC” value was 1.06.
`CCc1ccc(O)cc1` was tested, and the “growth AUC” value was 0.963.
In the case of `CCOc1nc(F)cc2nc(S(=O)(=O)Nc3c(Cl)cccc3C(=O)OC)nn12`, the “growth AUC” value is reported as 1.01.
`CCOCCc1ccc(OCCNc2ncnc(CC)c2Cl)c(C)c1C` was tested, and the “growth AUC” value was 0.883.
In the case of `CCOC(=O)[C@@H](C)Oc1ccc(Oc2cnc3cc(Cl)ccc3n2)cc1`, the “growth AUC” value is reported as 1.03.
`Cc1cccc(C)c1N(C(=O)CCl)C1CCOC1=O` (stereo not drawn) was tested, and the “growth AUC” value was 0.953.
For `Cc1[nH]oc(=O)c1N=Nc1ccccc1Cl`, the “growth AUC” value was 0.931.
With `CCCOc1nc2ccc(I)cc2c(=O)n1CCC` the “growth AUC” value was 0.833.
`CCOCOc1ccc(C(=O)Nc2cccc(Cl)c2Cl)cc1` was tested, and the “growth AUC” value was 1.05.
With `COc1ccc(Oc2ccc(NC(=O)N(C)C)cc2)cc1` the “growth AUC” value was 1.11.
For `COCCN(C(=O)CO)c1c(C)cccc1C(=O)O`, the “growth AUC” value was 0.811.
`C/C=C/C=C/CCCCCCCO` was tested, and the “growth AUC” value was 0.96.
For `CCOC(=O)C(C)Oc1ccc(Oc2nc3ccc(Cl)cc3o2)cc1` (racemic), the “growth AUC” value was 0.91.
